The values that follow come from PubChem BioAssay (NCI).

Common to all, as to experiment: NCI-60 one-dose screen, 48 h (100 = growth as untreated, 0 = no growth, -100 = all killed)
Common to all, as to conditions: 10 µM unless noted

Assay [1] relates to SK-MEL-2 melanoma.
For assay [2], the system named is EKVX NSCLC.
Assay [3] deals with SN12C renal.
Assay [4] deals with UO-31 renal.
Assay [5] deals with TK-10 renal.
The subject of assay [6] is ACHN renal.
For assay [7], the system named is CAKI-1 renal.
Assay [8] has as its system A498 renal.
Assay [9] relates to CCRF-CEM leukemia.
Assay [10] has as its system MOLT-4 leukemia.

The panel holds about 83,000 compounds, 20% with a hit somewhere; the sample as a whole holds those more often.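 Single-dose data. Exposure time 48 hours. Values below 10 considered active.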 Values without a mark were called inactive. Active and inactive are the calls of the source.

As for `CC1(C)N=C(N)N=C(N)N1c1ccc(S(=O)(=O)Nc2nccs2)cc1`, the growth in assay [1] is 106%; in [2] it was 102%; in assay [3] it was 95.2%; in assay [4], 89.5%; in assay [5], 86.1%; in assay [6], 108%. For the same molecule, the growth in [7] was 94.3%; in assay [8], 96.2%; in [9], 101%; in assay [10], 103%.

With `NC(=O)c1ccccc1OCC(=O)Nc1ccc(Cl)c(Cl)c1`, the growth in assay [1] is 107%; in [2] it was 92.2%; in assay [3], 101%; in [4] it was 84.1%; in assay [5], 143%; in assay [6], 89.3%. Moreover, the growth in [7] is 70.6%; in assay [8], 93.7%; in assay [9], 92.3%; in assay [10] it was 89%.

With `CCOC(=O)CNC1=C(Cl)C(=O)N(Cc2ccc(Cl)cc2)C1=O`, the growth is 101% in assay [1]; 100% in [2]; 99.1% in assay [3]; 66.6% in [4]; 102% in assay [5]; 101% in assay [6]. In addition, the growth in assay [7] is 95.4%; in assay [8], 90.3%; in assay [9], 102%; in assay [10], 98.2%.

Turning to `O=C(/C=C/c1ccccc1)c1cccc2ccccc12`, the growth is 5.16% (active) in assay [1]; 65.1% in assay [2]; 46.3% in [3]; 46.9% in assay [4]; 22.5% in assay [5]; 43.1% in assay [6]. Moreover, the growth in [7] is 40.7%; in assay [8], 50.1%; in assay [9], 3.83% (active); in assay [10], 6.46% (active).

For `Cc1[nH]n(-c2cccc(Cl)c2)c(=O)c1/C=C1\C=c2ccccc2=CC1=O`, the growth was 38.1% in [1]; 51.3% in [2]; 23.6% in [3]; 66.6% in assay [4]; 17.2% in assay [5]; -36.1% (active) in assay [6]. In addition, the growth is 35% in assay [7], 107% in [8], 36.3% in assay [9] and 44.2% in [10].

For `c1cc(OCCCCCOc2cccc(-c3nc4ccccc4[nH]3)c2)cc(-c2nc3ccccc3[nH]2)c1`, the growth in assay [1] was 9.28% (active); in assay [2] it was 2.5% (active); in assay [3] it was 26.4%; in assay [4], 3.69% (active); in [5] it was 25.7%; in assay [6] it was 6.47% (active). Besides, the growth is 36.4% in assay [7], 9.68% (active) in assay [8], -18.9% (active) in assay [9] and -13.5% (active) in assay [10].

As to `CC1=C(Cl)C(=O)c2cc(C)ccc2C1=O`, the growth was 99.9% in assay [1]; 94.2% in assay [2]; 93.7% in [3]; 73.3% in assay [4]; 108% in assay [5]; 96.9% in assay [6]. The growth in assay [7] is 86.7%; in assay [8], 97.2%; in assay [9] it was 102%; in assay [10], 98.1%.

With `CC1SC(c2ccccc2O)N(NC(=O)CCC(=O)c2nc3ncccc3[nH]2)C1=O` (stereo not given), the growth in assay [1] is 95.8%; in assay [2] it was 85.7%; in assay [3], 101%; in assay [4], 66.9%; in [5], 103%; in [6], 97.4%. For the same molecule, the growth in assay [7] was 80.3%; in [8] it was 90.6%; in assay [9], 116%; in assay [10], 123%.

Take `CCCCNC(=O)c1ccc2c(c1)nc(-c1ccccc1)n2C1CCCCC1`: the growth was 101% in assay [1]; 88.4% in [2]; 102% in assay [3]; 79.1% in [4]; 130% in assay [5]; 102% in assay [6]. Besides, the growth in [7] was 109%; in [8], 101%; in [9], 86.5%; in assay [10], 94.6%.

As for `O=C(NCCCCCCNC(=O)OCc1ccc2c(Cl)cc(Cl)c(O)c2n1)OCc1ccc2c(Cl)cc(Cl)c(O)c2n1`, the growth in assay [1] was -62% (active); in assay [2], -69% (active); in assay [3], -93.4% (active); in assay [4], -100% (active); in [5], -90.3% (active); in assay [6], -97.5% (active). Further, the growth is -87.8% (active) in [7], 34.9% in [8], 2.24% (active) in [9] and -2.75% (active) in [10].

Turning to `COCCn1cc(-c2csc(-c3c[nH]c4ccc(F)cc34)n2)c2cccnc21`, the growth in [1] is 25.3%; in [2], 38%; in [3] it was 66.7%; in assay [4] it was 38.4%; in assay [5], 33.1%; in assay [6] it was 41.9%. Further, the growth in assay [7] was 45.3%; in assay [8], 9.07% (active); in assay [9], 20.1%; in assay [10], 14.2%.

For `O=Nc1ccc(NC(=O)Nc2ccc([N+](=O)[O-])cc2)cc1`, the growth in assay [1] is 116%; in assay [2], 96%; in assay [3], 94.9%; in [4], 85.8%; in assay [5], 99.7%; in assay [6], 94.7%. The growth in [7] is 97.1%; in assay [8] it was 84%; in assay [9], 68.4%; in assay [10], 88.6%.

In the case of `COCCn1cc(-c2nc(-c3cc4cccnc4n3C)cs2)c2ccccc21`, the growth in [1] was 18.7%; in assay [2], 19.8%; in assay [3], 59.1%; in assay [4], 52.1%; in [5], 44.2%; in assay [6], 54.9%. In addition, the growth in assay [7] is 60.7%; in assay [8] it was 33.2%; in assay [9], 46.2%; in [10] it was 26.6%.

On to `Cc1ccc(O)c(NC(=O)c2cccc(Nc3ccnc(C(F)(F)F)c3)c2)c1`, for which the growth in assay [1] was 82.7%; in assay [2], 41.7%; in [3] it was 39.9%; in assay [4], 29.3%; in assay [5], 92.2%; in assay [6] it was 57.8%. Besides, the growth is 41.6% in [7], 96.1% in assay [8], -1.16% (active) in assay [9] and -4.89% (active) in assay [10].

Turning to `CCN(CC)CCCC(Cc1ccccc1)Nc1c2ccc(Cl)cc2nc2ccc(OC)cc12` (stereo not given), the growth in [1] was 7.91% (active); in assay [2], 26.6%; in assay [3], 73.6%; in assay [4], -39.6% (active); in [5], -2.6% (active); in [6], -39.2% (active). For the same molecule, the growth in [7] was 32.6%; in [8] it was 46.8%; in assay [9] it was -0.463% (active); in assay [10] it was 4.64% (active).

Consider `N#Cc1ccc(/C=C/c2cn(-c3ccccc3)nc2-c2cccc([N+](=O)[O-])c2)cc1`, for which the growth is 76.3% in assay [1]; 66.8% in assay [2]; 48.1% in [3]; 79.3% in assay [4]; 76.9% in assay [5]; 32.7% in assay [6]. Besides, the growth in assay [7] was 71.1%; in assay [8], 97%; in [9], 88.3%; in [10], 97.6%.

For the molecule `COc1cc(/C=C2\C(=O)N(CCCOc3cc(O)c4c(=O)cc(-c5ccccc5)oc4c3)c3ccccc32)cc(OC)c1O`, the growth in assay [1] is 81.1%; in assay [2] it was 88.4%; in [3] it was 91.3%; in assay [4] it was 61.9%; in assay [5] it was 87%; in assay [6], 93.3%. The growth was 85.2% in assay [7], 91.7% in assay [8], 70.2% in assay [9] and 64.7% in [10].

On to `COC(=O)/C(CCC=C(C)C)=C1\[C@@H](OC(C)=O)C[C@@]2(C)[C@H]1C/C(=N/O)[C@H]1[C@@]3(C)CC/C(=N\O)[C@@H](C)[C@@H]3CC[C@@]12C`, for which the growth in [1] is 96.7%; in [2] it was 100%; in assay [3], 95.1%; in [4], 77.5%; in [5], 119%; in [6] it was 102%. In addition, the growth in assay [7] was 76.1%; in [8], 111%; in [9], 87.3%; in assay [10], 72.1%.

As to `CC[C@H](Nc1nc(N)nc(C)c1C#N)c1nc2cccc(CN(C)c3ncc(C(=O)NO)cn3)c2c(=O)n1-c1ccccc1`, the growth was -5.85% (active) in assay [1]; 35.3% in assay [2]; 2.71% (active) in [3]; -4.88% (active) in assay [4]; -21.8% (active) in assay [5]; 24% in assay [6]. Further, the growth is 18.1% in assay [7], -40% (active) in [8], 15.3% in [9] and 9.84% (active) in assay [10].

With `Cc1ccc(-c2nc(SCC(=O)N3CCN(c4cc5c(cc4F)c(=O)c(C(=O)O)cn5C4CC4)CC3)nc(Cl)c2C#N)cc1`, the growth in assay [1] was 97.8%; in [2] it was 96.1%; in assay [3], 96.3%; in [4] it was 82.1%; in assay [5] it was 104%; in assay [6], 106%. The growth in assay [7] is 94.7%; in [8], 103%; in [9] it was 106%; in assay [10], 105%.

For `CC(C)CCC[C@@H](C)[C@H]1CC[C@H]2[C@@H]3CC=C4c5sc(Nc6cc(C(F)(F)F)cc(C(F)(F)F)c6)nc5CC[C@]4(C)[C@H]3CC[C@]12C`, the growth was 124% in assay [1]; 97% in assay [2]; 92.3% in assay [3]; 73.4% in assay [4]; 119% in [5]; 106% in [6]. Also, the growth in assay [7] is 85.6%; in assay [8] it was 123%; in [9], 107%; in [10], 103%.
